# Only a selection was taken, and hits are over-represented in it overall.
# LmPK inhibitor – blocks Leishmania mexicana pyruvate kinase activity. Q27686. purified LmPK, Kinase-Glo ATP luminescence, 1 h. Potency, µM (series often up to 57.5 µM), for the others: at the highest dose activity change, negative = inhibition, most hits filed as inhibitors. 290,000 compounds, 0.37% hits. AID 1721; active = well fitted curve in the direction sought with a large enough effect; inconclusive = small, poorly fitted or top-dose-only effect, or another doubt; inactive = no such curve, though single readings can be large; an effect the other way counts as inactive or inconclusive; note: potency is the fitted concentration of half-maximal effect; % is set by controls: 0 for no effect and ±100 for the full control effect
# Target sequence (Q27686 whole entry, looked up): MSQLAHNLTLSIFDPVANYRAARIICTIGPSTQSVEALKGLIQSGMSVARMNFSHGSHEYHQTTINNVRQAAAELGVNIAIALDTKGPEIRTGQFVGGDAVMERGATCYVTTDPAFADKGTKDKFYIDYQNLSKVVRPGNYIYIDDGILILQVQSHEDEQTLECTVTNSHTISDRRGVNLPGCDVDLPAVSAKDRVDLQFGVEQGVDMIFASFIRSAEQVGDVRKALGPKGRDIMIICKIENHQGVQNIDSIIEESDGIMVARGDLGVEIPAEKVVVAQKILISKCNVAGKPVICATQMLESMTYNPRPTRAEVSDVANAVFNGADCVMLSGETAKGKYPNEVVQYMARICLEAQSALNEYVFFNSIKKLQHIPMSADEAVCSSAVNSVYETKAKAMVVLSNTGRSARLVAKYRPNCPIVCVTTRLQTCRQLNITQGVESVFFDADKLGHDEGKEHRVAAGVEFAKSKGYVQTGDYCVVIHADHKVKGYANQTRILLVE
#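 Purified LmPK (0.1 nM) converted ADP (0.1 mM) to ATP with PEP (0.5 mM) in imidazole buffer pH 7.2 with KCl and MgCl2, 1 h at room temperature. ATP was read by Kinase-Glo luminescence; data normalized to uninhibited and no-enzyme controls.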
# Shiga inhibitor – Shiga toxin inhibition; inhibition, % at 38.7 µM; 290,000 compounds, 9.2% hits; Vero cells, Shiga toxin protein synthesis inhibition reporter; in the data active = inhibition mostly above about 28%, no sharp cut-off; inactive = mostly below about 43%; note: 0% is about no effect
# Cycloheximide cs – counter-screen for Shiga toxin inhibitors: cycloheximide protein synthesis inhibition; max response, %; cell reporter, cycloheximide protein synthesis inhibition counterscreen; 300,000 compounds, 12% hits; in the data active = max response mostly above about 13%, no sharp cut-off; inactive = mostly below about 14%; note: read at 38.3 µM for the half of the compounds with a filed dose; 0% is about no effect
# Tb PYK inh – blocks Trypanosoma brucei pyruvate kinase | Q57TT1 | TbPYK enzyme, Kinase-Glo Plus ATP luminescence, 45 min | Potency, µM (top dose mostly 76.8 µM), inactives show at the top dose activity, negative = inhibition, hits mostly inhibitors | 410,000 compounds, 0.12% hits | AID 624173; active = well fitted curve in the direction sought with a large enough effect; inconclusive = small, poorly fitted or top-dose-only effect, or another doubt; inactive = no such curve, though single readings can be large; an effect the other way counts as inactive or inconclusive; note: potency is the fitted concentration of half-maximal effect; % is set by controls: 0 for no effect and ±100 for the full control effect; nearly all actives have a fitted effect of over 50% in size
#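 Readout: single end-point luminescence (Kinase-Glo Plus, 10 min). Reaction conditions were TbPYK/substrate plus 130 uM ADP, 45 min at RT, pH 7.2 TEA buffer. No-enzyme wells served as controls, and data were normalized before concentration-response fitting.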
# SARS PLpro yeast – blocks SARS-CoV papain-like protease in a yeast assay; S. cerevisiae expressing SARS-CoV PLpro, growth rescue; Potency, µM (series often up to 32.9 µM), inactives show top-dose activity, positive = growth rescue, actives largely listed as activators; 330,000 compounds, 0.19% hits; AID 485353; note: potency is the fitted concentration of half-maximal effect; 0% is about no effect; nearly all actives have a fitted effect of over 55% in size
# NS1 function inh – influenza NS1 inhibition; Potency, µM (series often up to 46.1 µM), for the others: at the highest dose activity, positive = more growth; 270,000 compounds, 0.4% hits; note: potency is the fitted concentration of half-maximal effect; actives are rising curves; nearly all actives have a fitted effect of over 50% in size
#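 A cell-based growth assay was used: compounds that relieve NS1-induced slow growth of budding yeast raise OD600. Assay medium was yeast nitrogen base with ammonium sulphate and -URA supplement, pH 6.0, with 2% galactose.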
# The depositor's hits bear a star; ? = inconclusive; nt = not tested or not shown. Unless noted, calls come from the whole dose curve.
SMILES,LmPK inhibitor,Shiga inhibitor,Cycloheximide cs,Tb PYK inh,SARS PLpro yeast,NS1 function inh
OC[C@@H]1O[C@H](O)[C@H](O)[C@@H](O)[C@@H]1O,nt,11,-7,nt,nt,nt
O=C(Nc1ccc(Cl)c(S(=O)(=O)N2CCCCC2)c1)c1cnccn1,nt,nt,nt,-11%,-11%,nt
CCOC(=O)c1cnc2c(ccc3ccccc32)c1N,1%,nt,34*,-4%,1%,-24%
COC1C=CO[C@@]2(C)Oc3c(C)c(O)c4c(O)c(c(C=NN5CCN(C)CC5)c(O)c4c3C2=O)NC(=O)/C(C)=C\C=CC(C)C(O)[C@@H](C)C(O)C(C)[C@H](OC(C)=O)C1C (some centres undefined),nt,nt,nt,-10%,nt,nt
O=C1NC(=O)C(=Cc2ccco2)S1,nt,nt,nt,-9%,nt,nt
O=C(/C=C/c1ccc(S(=O)(=O)NCc2ccco2)cc1)NCc1ccccc1Cl,3%,20*,31*,-7%,21%,6%
Cc1ccc(-c2ccc(SCC(=O)Nc3ccc4c(c3)OCCO4)nn2)cc1,1%,22*,28*,-3%,-9%,-2%
c1ccc(-c2[nH]c(-c3ccccc3)[n+](CC3CO3)c2-c2ccccc2)cc1 (centres undefined),3%,28,50*,-6%,-33%,-20%
CCOC(=O)c1[nH]c2ccc(OC)cc2c1NC(=S)N1CCN(c2cccc(C)c2C)CC1,1%,27,17*,-10%,2%,-11%
Cc1ccc(C)c(Cn2c(=O)n(CC3CCC(C(=O)N4CCOCC4)CC3)c(=O)c3sccc32)c1 (centres undefined),nt,nt,nt,1%,nt,nt
O=C(O)c1ccc(-n2cc(C(=O)c3ccccc3O)cn2)cc1,2%,30,29*,4%,1%,-1%
CCOC(=O)C1CC2=C(CCCC2=O)N(Cc2ccccc2)C1=O (centres undefined),nt,nt,nt,2%,nt,nt
COc1ccccc1CNC(=O)c1ccc2nc(C)c(N(C)Cc3ccc(NC(C)=O)cc3)n2c1,nt,nt,nt,1%,nt,nt
Cc1nc2oc3ccc(Cl)cc3c(=O)c2cc1C(=O)O,-22%,-3,-3,-27%,-2%,1%
COc1cc(Oc2ccccc2)nc(N)n1,nt,nt,nt,4%,nt,nt
COc1ccccc1-c1ccc(SCc2ccc(C)cc2)nn1,0%,76*,32*,0%,-1%,nt
CC(=O)Nc1ccccc1C(=O)C(=O)Nc1cccc(Br)c1,4%,100*,37*,6%,-5%,3%
COC(=O)c1cn(NC(=O)Cn2nc([N+](=O)[O-])c(Br)c2C)c(=O)c2ccccc12,7%,-18,-2,-1%,-2%,nt
Cn1c(SCC2CCCCC2)nnc1-c1ccncc1,-1%,76,16*,6%,2%,-6%
COc1ccc(CC2(CO)CCN(Cc3cccnc3)CC2)cc1,7%,33,38*,0%,-1%,4%
Fc1ccccc1CSc1nc2ncccc2[nH]1,-19%,63*,45*,-12%,-15%,2%
COc1ccc(-c2nc(C)c(CCNC(=O)C(=O)Nc3cccc(F)c3)s2)cc1OC,nt,nt,nt,-2%,nt,nt
CN(C)S(=O)(=O)Nc1cccc(-c2cn3c(n2)SCC3)c1,-2%,2,-3,0%,8%,4%
Cc1ccc(C)c(-c2csc(-c3cccnc3)n2)c1,1%,nt,21*,-21%,-7%,-109%
CC(C)=CC(=O)Nc1ccc(Br)cc1,-11%,74*,58*,-6%,-10%,-42%
SMILES,LmPK inhibitor,Shiga inhibitor,Cycloheximide cs,Tb PYK inh,SARS PLpro yeast,NS1 function inh
O=C(N/N=C/c1ccc(Br)s1)Nc1ccccc1,-5%,53,46*,0%,-1%,nt
O=C(Nc1ccc2c(c1)C(=O)NC2=O)c1ccccc1,-5%,1,-2,-2%,8%,15%
C/C(Cn1cnc([N+](=O)[O-])n1)=N\NC(=O)c1ccc(O)cc1O,0%,87*,42*,4%,1%,4%
S=C(S)NCCN1CCNCC1,nt,nt,nt,nt,nt,3%
Cc1ccc(-c2noc(CSc3nnc(C)n3-c3ccc(C)c(C)c3)n2)cc1,nt,nt,nt,1%,nt,nt
COc1cc(/C=C(\C#N)c2ccccn2)cc(OC)c1O,2%,3,17,-8%,-2%,-37%
CCCNC(=O)N1[C@H](c2ccc(C)s2)[C@@H](C)C(=O)[C@@H](C)[C@@H]1c1ccc(C)s1,nt,nt,nt,-11%,nt,nt
CCOc1ccc(/C=N/Nc2nc(=O)[nH]nc2C)cc1OC,-23%,34*,32*,-5%,-8%,nt

# Screening results: PubChem, National Center for Advancing Translational Sciences (NCATS)
